Active and inactive are the calls of the source. Rule for the calls: active = hit-call score of the fitted dose curve at least 0.9, where 1 is the maximum; inactive = score below 0.9.

In the experiment the target is Signal transducer and activator of transcription 3 (Homo sapiens) (UniProt P40763). Briefly: ATG_STAT3_CIS: Attagene CIS-FACTORIAL HepG2 Assay for human Signal Transducer and Activator of Transcription 3 (STAT3) (AID 2282963). The settings on record: HepG2, Attagene cis-factorial STAT3 reporter transcription; actives raise or lower the signal. The procedure: ATG_CIS is a cell-based, multiplexed-readout assay that uses HepG2, a human liver cell line, with measurements taken at 24 hours after chemical dosing in a 24-well plate.ATG_STAT3_CIS is one of 52 assay component(s) measured or calculated from the ATG_CIS assay. It is designed to make measurements of mRNA induction, a form of inducible reporter, as detected with fluorescence intensity signals by Reverse transcription polymerase chain reaction (RT-PCR) and Capillary electrophoresis technology.Data from the assay component ATG_STAT3_CIS was analyzed into 1 assay endpoint. This assay endpoint, ATG_STAT3_CIS, was analyzed with bidirectional fitting relative to DMSO as the negative control and baseline of activity. Using a type of inducible reporter, measures of mRNA for gain or loss-of-signal activity can be used to understand the reporter gene at the transcription factor-level as they relate to the gene STAT3. Furthermore, this assay endpoint can be referred to as a primary readout, because this assay has produced multiple assay endpoints where this one serves a reporter gene function. To generalize the intended target to other relatable targets, this assay endpoint is annotated to the dna binding intended target family, where the subfamily is stat protein.
Sequence of Signal transducer and activator of transcription 3 (Homo sapiens) (P40763 whole entry, looked up): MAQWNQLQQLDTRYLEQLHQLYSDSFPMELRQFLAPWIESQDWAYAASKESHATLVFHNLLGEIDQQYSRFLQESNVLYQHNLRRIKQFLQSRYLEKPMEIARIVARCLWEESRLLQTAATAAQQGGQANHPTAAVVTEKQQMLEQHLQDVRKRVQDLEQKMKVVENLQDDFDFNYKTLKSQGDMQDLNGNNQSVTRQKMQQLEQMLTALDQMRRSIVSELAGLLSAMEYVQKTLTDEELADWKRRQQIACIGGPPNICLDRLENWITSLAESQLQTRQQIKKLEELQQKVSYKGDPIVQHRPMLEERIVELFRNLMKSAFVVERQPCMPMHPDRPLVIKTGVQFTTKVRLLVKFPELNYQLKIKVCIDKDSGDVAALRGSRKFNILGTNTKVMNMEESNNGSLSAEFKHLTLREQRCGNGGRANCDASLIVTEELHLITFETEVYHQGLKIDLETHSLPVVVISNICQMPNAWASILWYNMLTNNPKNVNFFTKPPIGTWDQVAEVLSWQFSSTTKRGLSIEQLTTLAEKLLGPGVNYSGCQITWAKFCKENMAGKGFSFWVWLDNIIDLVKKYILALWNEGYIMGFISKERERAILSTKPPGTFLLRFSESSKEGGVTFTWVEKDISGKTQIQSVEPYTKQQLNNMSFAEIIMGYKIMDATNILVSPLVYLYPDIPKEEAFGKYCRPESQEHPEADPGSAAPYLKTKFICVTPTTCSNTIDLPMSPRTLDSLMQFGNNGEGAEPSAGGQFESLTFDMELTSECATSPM
Human liver HepG2 cells are transiently transfected with multiple reporter transcription units (MRTUs) in 6-well plates using FuGene 6 reagent (Roche; 3 ml FuGene/1 mg DNA). The MRTU constructs are regulated by a cis-regulating element (promoter). […] A major difference between the CIS and TRANS system is that in CIS activities of endogenous TFs are measured, whereas the TRANS assay evaluates changes in activities of exogenous, chimeric NR-Gal4 proteins. […] At the end of 24 hour incubation, total RNA was isolated using TriZol reagent (Invitrogen). The isolated RNA is then reverse-transcribed using oligo(dT) primer and Mo-MLV reverse transcriptase (Invitrogen) with DNAse I (Ambion) treatment for 30 min. The one-tenth of the produced cDNA was amplified by PCR using Taq DNA polymerase (Invitrogen) and two reporter sequence-specific primers. The PCR products were fluorescently labeled by primer extension with 6-arboxyfluorescein (6-FAM) 5'-labeled reporter sequence-specific primer (2 min at 95 C, 20 s at 68 C and 10 min at 72 C) and these products were digested with 5U of HpaI (New England Biolabs) for 2h at 37 C. The fragments were purified using Qiaquick PCR columns (Qiagen), analyzed on an ABI 3130xL genetic analyzer (Applied Biosystems) with peak positions identified by using a set of X-rhodamine (ROX)-labeled MapMarker1000 molecular weight standards (BioVentures). The raw capillary electrophoresis data was processed using Attagraph software (Attagene).
Consider `CCC(C)C(=O)OC` (stereo not given), for which the outcome was inactive.
Still for that read-out and setting: next, `CC(C)[N+](C)(CCOC(=O)C1c2ccccc2Oc2ccccc21)C(C)C`: “inactive”; `CN(C)c1ccc2nc3ccc(=[N+](C)C)cc-3sc2c1`: “inactive”.
Take `Cc1c(Cl)cccc1Cl`: the molecule was classed as inactive.
Same read-out and setting: next, `CCCCCCCCCCCCCCCCCCOS(=O)(=O)O`: “inactive”; `O=C(O[C@@H]1Cc2c(O)cc(O)cc2O[C@@H]1c1cc(O)c(O)c(O)c1)c1cc(O)c(O)c(O)c1`: “inactive”.
In the case of `CC(C)CC(=O)OCc1ccccc1`, the molecule was classed as inactive.
For the molecule `Cc1ccc2c(c1)CCCN2`, the outcome was inactive.
Regarding `CCN1CN(CC)CN(CC)C1`, the molecule was called inactive.
Consider `CC(C)C(=O)OCCOc1ccccc1`, for which the call was inactive.
For the molecule `COc1cc(O)c(C(=O)c2ccccc2)cc1S(=O)(=O)O`, the outcome was inactive.
Still for that read-out and setting: to `Cc1c(O)cccc1O` belongs “inactive”; to `O=C(Cl)c1c(Cl)c(Cl)c(C(=O)Cl)c(Cl)c1Cl`, “inactive”.
Consider `CCCCOCCOCCOC(C)=O`, for which the molecule was classed as inactive.
As to `CC=C(C)C(C)=O`, the molecule was called inactive.
On to `CC1=NN(c2ccc(S(=O)(=O)O)cc2)C(=O)C1N=Nc1ccccc1` (stereo not given), for which the outcome was inactive.
On the same count and under the same terms, next, `O=C(O)CC(C(=O)O)S(=O)(=O)O` (stereo not given): “inactive”; `C=CCCCCCCCCO`: “inactive”.
Same read-out and setting: next, `CC1=CC=C(C(C)C)CC1`: “inactive”; `CCN1CCCC1=O`: “inactive”; `CCCC(CC)c1ccccc1` (stereo not given): “inactive”.
Consider `CC1=CP(=O)(c2ccccc2)CC1` (stereo not given), for which the result was inactive.
As to `CCCCC(=O)O`, the call was inactive.
For `CC/C=C\CCOC(=O)c1ccccc1O`, the call was inactive.
Consider `COC(Cc1ccccc1)OC`, for which the call was inactive.
Consider `CCNc1nc(NC(C)(C)C)nc(OC)n1`, for which the molecule was classed as inactive.
As to `CCCCCCCCCCCC(=O)N(C)CC(=O)O`, the molecule was classed as inactive.
For `CCCCCCCO`, the molecule was called inactive.
Regarding `O=C(Nc1ccccc1)c1cc(Cl)ccc1O`, the molecule was called inactive.
For the molecule `Nc1ccnc(=O)[nH]1`, the call was inactive.
The same measure, in the same setting: next, `C=CC(=O)OCCCCCCOC(=O)C=C`: “inactive”; `CC1=C(O)C(=O)C(C)O1` (stereo not given): “inactive”.
For `Clc1cc(Cl)c(Cl)c(Cl)c1Cl`, the outcome was inactive.
Turning to `CC(C)CCOCc1ccccc1`, the outcome was inactive.
`Cc1c[nH]c(=O)[nH]c1=O`: the molecule was classed as inactive.
Regarding `Cc1noc(NS(=O)(=O)c2ccc(N)cc2)c1C`, the outcome was inactive.
Consider `Oc1ccc(-c2ccccc2)c(Cl)c1`, for which the AC50 (as a rule, the midpoint of the concentration-response curve, whichever way the signal moves) is 54.5 µM (active).
As for `CC(=O)CC(=O)Nc1ccccc1C`, the molecule was classed as inactive.
For the molecule `Nc1ccc(C(=O)OCCCOC(=O)c2ccc(N)cc2)cc1`, the outcome was inactive.
`O=C1CCCN1C1CCCCC1`: the molecule was called inactive.
